Autophagy mod – autophagy modulation, high-content screen; actives 0.98% (n = 190,000); calls only at 10 µM (by protocol); MEF GFP-LC3 puncta imaging; test concentration mostly 10 µM; AID 463193;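 active means percentage of spot-positive cells more than 3 SD above its plate mean, without a fluorescence outlier flag or 80% toxicity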
Lmaj promast – Leishmania major promastigote growth inhibition | Leishmania major promastigotes, resazurin fluorescence viability | inhibition, % at 10 µM | actives 9% (n = 200,000) | AID 1063; in the data active means inhibition above about 50%;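 further: promastigotes grown with compound for 44 hours at 28 °C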
INS promoter inh – TRM-6 insulin promoter activity inhibition | inhibition, % at 2 µM | AID 1273 | TRM-6 cells (human fetal islet line), insulin promoter-eGFP reporter, imaging; reporter expression induced with tamoxifen | actives 0.9% (n = 130,000);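 active means inhibition above the mean plus 3 SD, with well images judged a real hit on visual review, cut at about 60% in these data, passing the limit was not always enough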
WT yeast gro inh – growth inhibition of WT yeast, mitochondrial fusion screen | mitochondrial fusion phenotypic screen, WT strain | inhibition, % at 10 µM | actives 2.1% (n = 190,000) | AID 1362; in the data active means inhibition above about 58%; tested in S. cerevisiae
Insulin prom up – MIN6 insulin promoter up-regulation; MIN6 insulin promoter-GFP reporter, high-content imaging; active compounds read high; z-score at 5 µM; actives 0.3% (n = 190,000); AID 1625;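 active means z-score above 3 at 5 µM with at least 500 cells counted in the well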
Each line names hits and unclear results; the compound was inactive in the other large screens. Sampled rows, rich in hits. Any-hit rate of the full collection: about 11%.

CN1C(CC(=O)c2ccccc2)CCCC1CC(O)c1ccccc1 (configuration not stated)	Lmaj promast 90
CCSC1=C(C#N)C(c2ccc(Cl)cc2)C2=C(CCCC2=O)N1 (configuration not stated)	Lmaj promast 95 (no result: INS promoter inh)
CCC(C)N1C(=O)CN(C2CCCCCC2)C(=O)C1c1ccccc1F (configuration not stated)	none
COc1cccc(-n2cnc3sc(C)cc3c2=O)c1	none
Cc1cccc(C)c1NC(=O)CSc1nnc(-c2cccnc2)o1	none
Cc1ccc(-c2nnc(NC3CCCCC3)c3ccccc23)cc1S(=O)(=O)N1CCN(C)CC1	Lmaj promast 96.4
CCCC(c1nnnn1Cc1cccs1)N1CCN(c2nc3ccccc3s2)CC1 (configuration not stated)	Lmaj promast 97 (no result: INS promoter inh)
O=C(CCCCn1c(=O)c2ccccc2n(Cc2ccccc2)c1=O)NC1CCN(Cc2ccccc2)CC1	Lmaj promast 73 (no result: INS promoter inh)
CN1CCN(c2ccc([N+](=O)[O-])cc2/C=N/NC(=O)c2ccc(F)cc2)CC1	none
Cc1cccc(OCc2n[nH]c(=S)n2C2CCCCC2)c1	INS promoter inh inconclusive, WT yeast gro inh 67.4 (no result: Insulin prom up)
Cc1ccccc1N=Nc1c(C)[nH]n(C(N)=S)c1=O	Lmaj promast 53, WT yeast gro inh 61
CC1(c2ccccc2)CC2CC(c3ccccc3)N1O2 (configuration not stated)	none
CCCOC(=O)/C(=C\c1ccc([N+](=O)[O-])o1)NC(=O)c1ccccc1	Autophagy mod active, Lmaj promast 95.7
O=C1C2C3C=CC(C3)C2C(=O)N1c1ccccc1OS(=O)(=O)c1ccccc1 (configuration not stated)	Lmaj promast 63
COc1ccc(C(=O)Nc2ccc(SC(F)F)cc2)cc1	none
C=CCn1c(SCC(=O)O)nnc1-c1ccc(C(C)(C)C)cc1	none
Cc1ncsc1C(=O)Nc1nc2c(s1)CC(C)CC2 (configuration not stated)	WT yeast gro inh 65 (no result: INS promoter inh)
O=C(COc1ccc(Cl)cc1Cl)NNC(=S)NCc1ccco1	WT yeast gro inh 76
S=c1[nH]nc(COc2ccc(Cl)cc2)n1C1CCCCC1	none
CCOC(=O)c1sc(SC)c2c1CCCC2=O	none (no result: Autophagy mod, Lmaj promast, INS promoter inh, WT yeast gro inh)
CC1CC(C)CN(C(=S)Nc2ccc3nc4n(c(=O)c3c2)CCCCC4)C1 (configuration not stated)	Lmaj promast 85.2
O=S(=O)(c1cc(Cl)ccc1Cl)n1cccn1	none (no result: INS promoter inh)
COc1cccc(C(C(=O)NC(C)(C)C)N(Cc2ccco2)C(=O)CCC(=O)Nc2cc(C)on2)c1OC (configuration not stated)	none (no result: INS promoter inh)
COc1ccc(-n2nnnc2SCC(=O)Nc2ccccc2N2CCOCC2)cc1OC	Lmaj promast 93
O=C(COC(=O)C1CCCCC1)Nc1cc([N+](=O)[O-])ccc1F	none (no result: INS promoter inh)
COc1cc(C)c(Cl)cc1S(=O)(=O)n1cnc(C)c1	Lmaj promast 88.9
Cc1cc(=O)[nH]c(SCc2cc(=O)n3nc(C)sc3n2)n1	none (no result: INS promoter inh)
O=C(CCc1nc(-c2ccccc2)no1)NCC1CCCO1 (configuration not stated)	none (no result: INS promoter inh)
CCOc1ccc(/C=N/O)cc1	none
COc1cc(OC)c(OC)cc1/C=N/NC(=O)c1cc(-c2cccn2C)n[nH]1	none (no result: INS promoter inh)
COCCNc1nc(SCc2ccccc2)nc2sc3c(c12)CCC3	none
CC(CCc1ccccc1)NC(=O)Cc1ccc([N+](=O)[O-])cc1 (configuration not stated)	Lmaj promast 65
COC(=O)CN(c1ccc(OCc2ccccc2)cc1)S(C)(=O)=O	none
Cc1cc(Oc2ccccc2)nc(N)n1	none
N#CCCn1cc(C=O)c(-c2cccs2)n1	none (no result: INS promoter inh)
CCOC(=O)c1sc(NC(=O)c2ccccc2F)c(C(N)=O)c1C	INS promoter inh 79
FC(F)(F)c1cccc(N2CCN(Cc3ccoc3)CC2)c1	Lmaj promast 92.8, INS promoter inh inconclusive
CC(C)CC(=O)N1CCN(S(C)(=O)=O)CC1	none (no result: INS promoter inh)
COC1=C(c2ccccc2)C(=O)c2ccccc2C1=O	none (no result: INS promoter inh)
Cc1cc2cc(CNC(=O)C(C)Oc3ccccc3)ccc2n1C (configuration not stated)	none (no result: Autophagy mod, Lmaj promast, INS promoter inh, WT yeast gro inh)
C/C(=N\NC(=O)c1cccc(N/N=C(\C)c2ccco2)c1)c1ccco1	INS promoter inh 82
NS(=O)(=O)c1cccc(NC(=S)NCc2ccc3c(c2)OCO3)c1	none
O=C(c1sc2cccc(F)c2c1Cl)N1CCN(c2ncccn2)CC1	Lmaj promast 77
COC(=O)Cn1c(=NC(=O)CSC(C)=O)sc2ccccc21	none (no result: Insulin prom up)
O=C(/C=C/c1cccc(C(F)(F)F)c1)Nc1cccc(C(F)(F)F)c1	Lmaj promast 95.7
COc1ccc(/C=N/Nc2nc(Nc3ccccc3)nc(N3CCCC3)n2)cc1[N+](=O)[O-]	Autophagy mod active
O=C(CN1C(=O)c2cccc3cccc1c23)N1CCN(Cc2ccc3c(c2)OCO3)CC1	Lmaj promast 88
Cc1ccc(C(=O)c2cc(C)sc2NC(=O)CN2CCN(C(=O)c3ccco3)CC2)cc1	Lmaj promast 50.3, WT yeast gro inh 78.7
O=C(NCCc1c[nH]c2ccccc12)C(=O)NCC(c1cccnc1)N1CCN(c2ccccc2)CC1 (configuration not stated)	Lmaj promast 100
O=C1CCC(C(=O)NCCCn2ccnc2)N1 (configuration not stated)	Autophagy mod active, Lmaj promast 66
O=C(CSc1ncccn1)NCc1cccc(Cl)c1	none
CCOC(=O)C1(S(=O)(=O)c2ccc(Cl)cc2)CCN(Cc2ccc(C)cc2)CC1	WT yeast gro inh 72 (no result: Insulin prom up)
COc1ccc(S(=O)(=O)N2CCC(C(=O)N3CCC(C(N)=O)CC3)CC2)cc1Cl	none
Cc1cc(N2CCCC2)nc(-c2ccccc2O)n1	none (no result: Insulin prom up)
COc1cc(/C=N/Nc2nc(Nc3ccc(C)cc3)nc(-n3nc(C)cc3C)n2)cc(OC)c1OC	Lmaj promast 100, Insulin prom up inconclusive
c1ccc(SCCCCNC2CCCC2)cc1	Lmaj promast 87 (no result: INS promoter inh, Insulin prom up)
O=C1c2ccccc2C(=O)c2c1ncn2-c1ccccc1	Lmaj promast 55
Cn1c(Cl)c(/C=N/OC(=O)C(C)(C)C)c2ccccc21	none
COc1ccc2nc(NC(=O)CC3Oc4ccccc4NC3=O)sc2c1 (configuration not stated)	none (no result: Autophagy mod, Lmaj promast, INS promoter inh, WT yeast gro inh)
CCSc1nnc(NC(=O)c2c(-c3ccccc3Cl)noc2C)s1	none (no result: INS promoter inh)
Cc1ccc(-c2nnn(CC(=O)N(Cc3cccs3)C(C(=O)NCC3CCCO3)c3ccco3)n2)o1 (configuration not stated)	none
COc1ccc(C(=O)c2c[nH]c3ccccc23)cc1	none
CCNc1nc(NCC)nc(SCCOc2ccc(C)cc2)n1	WT yeast gro inh 88
COc1ccc2cc(CN(CCc3ccccc3)Cc3nnnn3Cc3ccco3)c(=O)[nH]c2c1	Lmaj promast 100 (no result: INS promoter inh)
Oc1ccc(C=Nc2ccc3ncccc3c2)c(O)c1	Lmaj promast 93 (no result: INS promoter inh, Insulin prom up)
O=[N+]([O-])c1ccc(Sc2cccc3cccnc23)c([N+](=O)[O-])c1	Autophagy mod active, Lmaj promast 96
Cc1onc(-c2ccccc2Cl)c1C(=O)Nc1ccc(-c2cn3cccnc3n2)cc1	none
CC(=O)OCC(=O)N1N=C(c2ccc3ccccc3c2)CC1c1ccccc1 (configuration not stated)	Lmaj promast 86, WT yeast gro inh 68 (no result: INS promoter inh)
CN(C)S(=O)(=O)c1cc(NC(=O)c2cc(=O)[nH]c3ccccc23)ccc1Cl	none (no result: INS promoter inh)
CNCCCNCc1ccc(SC)cc1	none (no result: Insulin prom up)

Screening results from PubChem.
